The nature of assay [1]: inhibitors of TNFa-induced NFkB p65 translocation, primary screen, imaging, HUVEC, MLSMR starter and 10KST1 sets (AID 438;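 active = inhibition above 20% together with a positive visual image hit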;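 note: compound added about 3h40 before a 20 min TNFalpha stimulation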;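 for inhibition: signal is the nuclear over cytoplasmic p65 intensity ratio per well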). The following applies: HUVEC TNFa-induced p65 nuclear translocation; cell count: measured here: nuclei count (cytotoxicity indicator), at 2.08 µM; inhibition: at 2 µM, stronger effect = higher value, 0% TNFa-plus-vehicle, 100% no-TNFa wells.
Assay [2] can be described thus: reduction of polyQ htt aggregates in cells – imaging, exon1htt(103Q)mCFP cells, high-content imaging, primary screen (AID 483;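 active = visual image review flags a hit and inhibition of aggregation exceeds 20%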;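 note: compound exposure lasted 3 days before fixation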;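 for nuclei count: percent of the per-plate median nuclei count of sample wells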). Conditions: exon1htt(103Q)mCFP cell line, aggregate imaging, at 2 µM; inhibition of aggregation: stronger effect = higher value; nuclei count: measured here: cell count, toxicity.
A short description of assay [3]: endothelial E-selectin expression blockers – imaging, HUVEC, immunofluorescence, MLSMR starter and 10KST1 sets, primary screen (AID 487;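 active = visually confirmed hit in the image check and inhibition above 20%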;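 for inhibition: signal is fraction of cell area covered by stained E-selectin grains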;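 for nuclei count: 100% = median nuclei count of all wells on the same plate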). The following applies: HUVEC TNFalpha-induced E-selectin immunofluorescence imaging, at 2 µM; inhibition: stronger effect = higher value; nuclei count: measured here: cell number, toxicity.
The nature of assay [4]: Primary imaging screen for DUSP6 inhibitors that restore phospho-Erk in transfected HeLa cells, chemical complementation (AID 609;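 active = compounds giving at least 50% inhibition in the cell-based MKP-3 phosphatase rescue imaging test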;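 for inhibition: phospho-Erk level distribution per well compared with pooled transfected vehicle control wells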). Conditions: HeLa MKP-3 transfected, phospho-Erk imaging KS statistic, at 10 µM, cells stimulated with TPA for 15 min.
Assay [5] has as its target Dual specificity protein phosphatase 6 (Homo sapiens) (UniProt Q16828). The description is as above. Conditions: HeLa MKP-3 transfected, phospho-Erk imaging KS statistic; at 10 µM; stronger effect = higher value; cells stimulated with TPA for 15 min.
Assay [6] addresses Voltage-gated potassium channel subunit beta-2 (Rattus norvegicus) (UniProt P62483). Briefly: inhibitors of rat Kvbeta2 reductase activity – biochemical, NADPH fluorescence, primary screen (AID 622;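 active = fluorescence slope higher than the sample average by over 3 SD, cut at about -0.22 in these data, passing the limit was not always enough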;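 note: slope of raw intensity against log time taken from 70 to 1610 s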). Conditions: recombinant KvBeta, 4-cyanobenzaldehyde reduction, at 10 µM, stronger effect = higher value.
Assay [7] has the same target. The assay is described as follows: enhancers of rat Kvbeta2 NADPH turnover – biochemical, NADPH fluorescence, primary screen (AID 623;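 active = NADPH fluorescence slope more negative than the mean of all samples by about 3 SD, 99.7% confidence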;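 note: fluorescence intensity change per second fitted from 20 to 320 s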). The following applies: Recombinant KvBeta, NADPH fluorescence decrease slope, 10 min; at 10 µM; stronger effect = lower value.
Assay [8] concerns the target Alpha-2C adrenergic receptor (Homo sapiens) (UniProt P18825). The assay is described as follows: compounds altering alpha2C-coupled GIRK flux – cell-based, HEK293 alpha2C/GIRK1/2, thallium flux, primary screen (AID 624;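 active = fluorescence slope after compound addition differing from the mean of all screened samples at 99.7% confidence, in either direction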;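 note: slope of fluorescence ratio to pre-addition baseline per second over 15 to 24 s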). Conditions: thallium flux BTC fluorescence, at 10 µM, actives lie on both sides.
The nature of assay [9]: inhibitors of larval lipid processing in zebrafish, primary screen, whole organism, PED6 fluorescence, gall bladder and intestine (AID 686;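 active = a full or partial loss of lipid-probe fluorescence in the fish gall bladder, intestine or both, judged by eye; inactive = no fluorescence loss, or compound toxic to the fish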;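 note: larvae 5 to 7 days old with five fish per well; signal comes from phospholipase A2 cleavage of quenched PED6 carried via bile; overnight exposure to compound and PED6 before scoring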). Conditions: Zebrafish larvae PED6 lipid processing, fluorescence scoring; screened at 20 µM (by protocol).
Assay [10] can be described thus: loss of swimming-algae plug formation – whole organism, Chlamydomonas reinhardtii, WT vs cilia-less mutant, absorbance, 96-well, primary screen (AID 463189).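 Note: 0% = wild type cc124 cells in DMSO and 100% = ciliumless bld1 mutant cells.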 Conditions: Chlamydomonas reinhardtii gravitaxis, OD600 absorbance, 2 days; at 10 µM; stronger effect = higher value.
Assay [11] in a line: blockers of RIG-like receptor reporter activation – cell-based, Sendai virus stimulus, luciferase, 10K MLSCN set, TLR/RLR signaling modifier project, primary screen (AID 602276;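 active = inhibition at or above 50% at 10 µM; inactive = inhibition below 50%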;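 note: firefly luciferase from ISG56 promoter only with Renilla not read in this screen; 0% = Sendai virus plus DMSO and 100% = medium plus DMSO without virus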). The following applies: HEK293 RL24 IRF3 luciferase reporter, at 10 µM, stronger effect = higher value.
Assay [12] in a line: TLR3 IRF3 reporter activation blockers – cell-based, poly I:C stimulus, luciferase, 10K MLSCN set, primary screen (AID 602277;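 active = inhibition of the reporter signal at or above 50%; inactive = inhibition below 50%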). The following applies: HEK293-TLR3 RL24 IRF3 luciferase reporter, at 10 µM, stronger effect = higher value. (In a reporter assay the amount or activity of a reporter protein is the signal.)
Setting [13] is: measured here: cell density z-score.
The mark [14] stands for this setting: measured here: nuclear c-Myc green intensity z-score.
Where [15] appears, read: measured here: nuclear pErk red intensity z-score, stronger effect = higher value.

Each structure is given as a SMILES string. Where “and” joins values, the source holds several entries; their conditions need not be identical. Equal entries are not always repeated. Some compounds were tested as several samples or in several runs, with calls that do not always agree. Calls of active or inactive are those of the source.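 Rule for the calls, unless noted: active = inhibition at or above 50% relative to wild type and mutant plate controls; inactive = inhibition below 50%.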

Sequence of Dual specificity protein phosphatase 6 (Homo sapiens) (Q16828 whole entry, looked up): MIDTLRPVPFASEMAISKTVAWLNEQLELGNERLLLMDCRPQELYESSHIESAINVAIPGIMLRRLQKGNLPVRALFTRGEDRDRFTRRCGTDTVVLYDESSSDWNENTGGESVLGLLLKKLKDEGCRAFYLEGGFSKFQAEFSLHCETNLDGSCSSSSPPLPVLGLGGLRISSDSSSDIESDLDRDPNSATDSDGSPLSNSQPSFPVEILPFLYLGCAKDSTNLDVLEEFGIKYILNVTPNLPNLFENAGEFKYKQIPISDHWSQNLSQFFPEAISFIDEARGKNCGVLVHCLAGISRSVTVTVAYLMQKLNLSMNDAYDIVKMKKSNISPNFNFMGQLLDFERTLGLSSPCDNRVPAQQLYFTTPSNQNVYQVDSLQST
Sequence of Voltage-gated potassium channel subunit beta-2 (Rattus norvegicus) (P62483 whole entry, looked up): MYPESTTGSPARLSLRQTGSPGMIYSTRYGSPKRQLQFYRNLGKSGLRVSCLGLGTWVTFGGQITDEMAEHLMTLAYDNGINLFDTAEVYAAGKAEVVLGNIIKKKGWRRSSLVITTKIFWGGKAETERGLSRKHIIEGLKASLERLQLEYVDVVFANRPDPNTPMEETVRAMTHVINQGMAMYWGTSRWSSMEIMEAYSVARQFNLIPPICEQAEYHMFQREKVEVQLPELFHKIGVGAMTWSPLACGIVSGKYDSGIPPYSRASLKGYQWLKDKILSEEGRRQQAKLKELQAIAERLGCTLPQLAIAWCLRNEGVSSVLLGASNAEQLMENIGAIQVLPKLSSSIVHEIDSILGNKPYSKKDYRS
Sequence of Alpha-2C adrenergic receptor (Homo sapiens) (P18825 whole entry, looked up): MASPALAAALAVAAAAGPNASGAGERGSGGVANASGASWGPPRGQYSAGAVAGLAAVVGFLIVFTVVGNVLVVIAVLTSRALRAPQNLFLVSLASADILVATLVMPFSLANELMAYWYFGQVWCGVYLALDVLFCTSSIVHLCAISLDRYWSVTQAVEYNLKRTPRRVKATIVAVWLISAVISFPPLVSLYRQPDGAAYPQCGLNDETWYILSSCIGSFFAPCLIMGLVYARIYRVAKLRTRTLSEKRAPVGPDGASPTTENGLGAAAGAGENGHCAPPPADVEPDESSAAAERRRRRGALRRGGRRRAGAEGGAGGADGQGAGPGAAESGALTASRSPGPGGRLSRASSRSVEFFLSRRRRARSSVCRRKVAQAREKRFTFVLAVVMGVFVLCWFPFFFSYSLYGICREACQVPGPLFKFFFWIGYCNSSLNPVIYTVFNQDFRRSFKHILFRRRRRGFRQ

Consider `Cc1nc2sccn2c(=O)c1CCN1CCC(=C(c2ccc(F)cc2)c2ccc(F)cc2)CC1`, for which the cell count in assay [1] turned out to be 597. Besides, the inhibition (in general, the change of the read-out against control, counted positive when it falls) in [1] is -5.2% (inactive); in assay [3], -80.7% (inactive); in [5] it was 27.9% (inactive); in [10], 29.2% (inactive) and 168% (active); in [11] it was 12% (inactive); in assay [12] it was -6.25% (inactive). In [2], the inhibition of aggregation is 4% (inactive). Besides, the nuclei count in assay [2] is 104%; in [3] it was 112%. Further, the z-score was 0.864 in [4] (setting [13]), 0.124 in assay [4] (setting [14]) and -0.385 in assay [4] (setting [15]). In addition, the fluorescence slope in assay [6] was -0.459 (inactive). Also, the NADPH fluorescence slope in [7] was -4.2e-05 (inactive). Also, the slope in assay [8] is 0.0045 (inactive). The outcome in [9] is “inactive; toxic”.
For the compound `Fc1ccccc1-c1nc(NCCCN2CCOCC2)c2ccccc2n1`, the cell count in [1] was found to be 480. Also, the inhibition was -0.7% (inactive) in assay [1]; -89.4% (inactive) in [3]; 27.5% (inactive) in assay [5]; 7.49% (inactive) in [10]; -10.9% (inactive) in assay [11]; -2.43% (inactive) in [12]. In assay [2], the inhibition of aggregation was -2.8% (inactive). Further, the nuclei count in [2] stood at 108%; in assay [3] it was 130%. The z-score is 0.781 in assay [4] (setting [13]), -1.18 in assay [4] (setting [14]) and -0.632 in [4] (setting [15]). Further, the fluorescence slope in assay [6] is -0.448 (inactive). Further, in assay [7], the NADPH fluorescence slope was -1.9e-05 (inactive). In assay [8], the slope is 0.00649 (inactive). Further, in assay [9], the compound was called inactive.
Consider `CCCOc1cccc(C2/C(=C(/O)c3ccccc3)C(=O)C(=O)N2CCN(C)C)c1` (stereo not given), for which, in assay [1], the cell count was determined as 511. Further, the inhibition in assay [1] was -3.9% (inactive); in assay [3], -90.6% (inactive); in [5] it was -0.159% (inactive); in assay [10], 30.4% (inactive); in [11], 15.1% (inactive); in assay [12], 19.2% (inactive). For the same compound, the inhibition of aggregation in assay [2] is -5.1% (inactive). Moreover, the results for the nuclei count in [2] and in assay [3] were 109% and 134%, respectively. The z-score in [4] (setting [13]) was -0.467; in assay [4] (setting [14]) it was 0.337; in assay [4] (setting [15]), 1.7. Further, the fluorescence slope in [6] is -0.431 (inactive). Also, the NADPH fluorescence slope in [7] was -5.6e-05 (inactive). The slope in assay [8] was 0.00489 (inactive). Besides, in assay [9], the compound was classed as inactive.
As to `C[C@@H]1C[C@H]2[C@@H]3CCC4=CC(=O)C=C[C@]4(C)[C@@]3(F)[C@@H](O)C[C@]2(C)[C@H]1C(=O)CO`, the cell count in assay [1] is 647. In addition, the inhibition is -8.8% (inactive) in assay [1]; -68% (inactive) in assay [3]; 31.1% (inactive) in assay [5]; 4.88% (inactive) in assay [10]; -17.5% (inactive) in assay [11]; -9.26% (inactive) in assay [12]. Moreover, the inhibition of aggregation in assay [2] was 0% (inactive). The nuclei count was determined as 59.5% in assay [2] and 134% in [3]. Besides, the z-score in assay [4] (setting [13]) was 1.14; in assay [4] (setting [14]), 0.339; in assay [4] (setting [15]), -1.14. The fluorescence slope in assay [6] is -0.536 (inactive). Further, the NADPH fluorescence slope in assay [7] is -9.8e-05 (inactive). Further, the slope in assay [8] is 0.00544 (inactive). Also, the result in assay [9] was inactive.
As to `Fc1ccc(C2C3=C(Nc4ncnn42)c2ccccc2OC3c2ccncc2)cc1` (stereo not given), the cell count in [1] was determined as 363. The inhibition in [1] was 1.7% (inactive); in assay [3], -83.1% (inactive); in assay [5], 21.4% (inactive); in [10], -7.08% (inactive); in assay [11] it was 17.4% (inactive); in assay [12] it was 19.3% (inactive). In assay [2], the inhibition of aggregation was 2.1% (inactive). Also, the nuclei count in assay [2] turned out to be 113%; in assay [3], 136%. The z-score is 0.971 in [4] (setting [13]), -0.105 in assay [4] (setting [14]) and 1.45 in assay [4] (setting [15]). In addition, the fluorescence slope in [6] was -0.41 (inactive). Also, the NADPH fluorescence slope in [7] was -0.000137 (inactive). The slope in assay [8] is 0.00729 (inactive). The compound was called inactive in assay [9].
